Screens as filed in PubChem BioAssay.
SMARCA2 activ: increases SMARCA2 function in MMTV reporter cells. MG213 cells, MMTV-luciferase reporter, dexamethasone, overnight. activation, % at 9.1 µM. AID 652017. 370,000 tested, 1% active; in the data active = activation above about 7.8%;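 also: 0% = vehicle wells and 100% = reference activator wells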
Wnt act: activates Wnt/beta-catenin signaling in a reporter cell assay; AID 743398; 300,000 tested, 1.2% active; activation, % at 9.35 µM; activator, plate reader; in the data active = activation above about 30%, passing the limit was not always enough; inconclusive = no clear call, values can overlap the other calls;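 also: 0% = neutral control wells and 100% = positive control wells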
esBAF inh: SWI/SNF esBAF complex inhibition; mouse ES cells, Bmi1-luciferase knock-in reporter, 24 h; 100% = twice the neutral-well signal; reporter increase, % at 12.5 µM; 350,000 tested, 2% active; in the data active = activation above about 40%; inconclusive = no clear call, values can overlap the other calls;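 also: 0% = median of the plate's neutral control wells and 100% = double that signal; a rise in the Bmi1 reporter signal indicates esBAF inhibition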
MITF TRPM1 HTS: increases MITF-driven TRPM1 promoter luciferase signal; SK-MEL-5 TRPM1-promoter luciferase, 24 h; % of positive control, neutral wells = 0; 300,000 tested, 0.75% active; activation, % at 12.5 µM; AID 588334;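 active = mean activation of at least 80% with every replicate also reaching 80%; inconclusive = mean reaches 80% but some replicate falls short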;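 also: 0% = neutral control wells and 100% = parthenolide positive control wells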
HSF1 inh: HSF1 inhibition; NIH3T3-HGL HSE-luciferase, MG132-induced, luminescence 8 h; stronger effect = lower value; 300,000 tested, 0.77% active; activity change, negative = inhibition, % at 7.5 µM (by protocol);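 active = more than half of replicate wells show activity change below -50%, luminescence cut by over half; inconclusive = some wells, but at most half, below -50%; inactive = no replicate well below -50%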;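 also: luciferase reports HSF-1 transcriptional activity via heat shock element; 0% = median of DMSO wells and -100% = zero luminescence signal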
HSF-1 act: increases HSF-1 driven luciferase reporter signal; NIH3T3-HGL HSF-1 luciferase reporter, MG132, 8 h; 100% = twice DMSO control signal; activation, % at 9 µM; 300,000 tested, 1.7% active;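 active = mean replicate activation of at least 50% with a set share of replicates each reaching 50%; inconclusive = only one of those two conditions met; inactive = mean below 50% and too few replicates reaching it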;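 also: 0% = median of the neutral control wells and 100% = twice that signal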
* = called active by the depositor; ? = inconclusive; / = not tested or not shown. Only some compounds are listed: those with a hit (about 4.3% of all), similar ones and a draw of the others.

SMILES | SMARCA2 activ | Wnt act | esBAF inh | MITF TRPM1 HTS | HSF1 inh | HSF-1 act
O=C(C1CCC1)N1C[C@H]2[C@@H](c3ccccc31)[C@H](CO)N2C(=O)c1ccccc1F | / | / | -1.9 | / | / | /
Cc1cc(NC(=O)c2cc(-c3ccco3)on2)no1 | -3.0 | / | 1.3 | 8.0 | 10.5 | 9.3
CC(C)c1c(O)cc(-c2ccncc2)n(-c2ccc(Cl)cc2)c1=O | 14.1* | / | / | -1.3 | 13.2 | 8.0
O=C(C[C@H]1C[C@H]2c3cc(NS(=O)(=O)c4ccc(F)cc4)ccc3O[C@H]2[C@@H](CO)O1)NCCc1ccccc1 | / | / | -1.3 | / | / | /
C1=C(c2cc3ccccc3cn2)CCCC1 | 5.8 | 49.6* | 79.0* | 96.6* | / | /
Cc1sc(NC(=O)Nc2ccccc2)c(C(N)=O)c1C | 2.1 | 33.0* | ? | 40.0 | 4.4 | 5.3
O=S(=O)(N[C@H]1CC[C@@H](CCn2cc(-c3cccnc3)nn2)O[C@@H]1CO)c1ccc(F)cc1 | / | / | -5.4 | / | / | /
COc1cc(C)ccc1OCc1cc(C(=O)NC(C)Cn2cncn2)no1 (centres undefined) | 1.4 | 18.7 | 77.6* | 122.5* | 15.7 | 0.5
O=C(Nc1cccc(-c2ccc(N3CCOCC3)nn2)c1)c1ccc([N+](=O)[O-])cc1 | 3.5 | 31.5* | 52.1* | 98.9* | 3.0 | 28.0
CCOC(=O)C1=C(Nc2ccc(OC)cc2)OCC1=O | -1.3 | 36.3* | / | / | -5.5 | 1.0
CC(C)NC(=O)Nc1ccc2c(c1)C(=O)N([C@@H](C)CO)C[C@@H](C)[C@H](CN(C)S(C)(=O)=O)OCCCC[C@@H](C)O2 | / | / | -4.0 | / | / | /
COC(=O)CCC(=O)NNC(=O)c1cccc(Br)c1 | -1.0 | 2.2 | / | 9.5 | -66.6* | -73.1
CCC(=O)Nc1ccc2c(c1)C(=O)N(C)C[C@@H](OC)[C@@H](C)CN(CCC(F)(F)F)[C@@H](C)CO2 | / | / | -7.2 | / | / | /
CCc1ccc(C(=O)NCc2cnn(C)c2)s1 | -2.5 | 2.5 | 35.6 | 15.7 | -0.3 | 2.1
Cc1cccc(NC(=O)C(=O)NCCCc2ccccc2)c1 | 1.0 | 10.4 | / | / | 36.6 | 83.1*
CC(=O)NC(c1ccco1)c1ccc2cccnc2c1O (centres undefined) | / | / | -37.3 | -50.5 | -3.8 | -14.9
C[C@H](CO)N1C[C@H](C)[C@H](CN(C)S(=O)(=O)c2cn(C)cn2)Oc2ccc(NS(=O)(=O)c3ccc(F)cc3)cc2CC1=O | / | / | -2.6 | / | / | /
O=C(OCC(F)(F)F)c1cccc(COc2ccc3ccccc3c2)c1 | 7.4 | / | / | -91.4 | -62.1* | -65.6
Cc1cccc(NC(=O)COc2ccc(Br)cc2/C=N/O)c1 | 2.3 | 15.0 | / | 122.2* | 64.6 | 106.9*
CCCCc1nc2cc(C(=O)N3CCCCC3CC(=O)OCC)ccc2o1 (centres undefined) | 1.8 | 9.8 | 55.6* | 31.1 | 18.7 | 18.9
CC(=O)N(C)C[C@@H]1Oc2cc(C#Cc3cccc(F)c3)ccc2S(=O)(=O)N([C@H](C)CO)C[C@H]1C | / | / | 4.7 | / | / | /
O=C(NCCN1Cc2ccccc2C1=O)c1cccs1 | 1.9 | / | 16.2 | 22.5 | 41.9 | 61.5*
COc1ccc(N2CC(C(=O)NCCc3ccc(OC)c(OC)c3)CC2=O)cc1 (centres undefined) | -2.4 | -9.1 | 8.4 | / | -10.2 | -7.3
O=C(c1ccc2c(=O)n3c(nc2c1)CCCCC3)N1CCN(c2ccccc2)CC1 | -2.3 | -0.6 | -11.3 | -6.5 | -7.1 | -28.2
CCCCOC(=O)c1ccc(Nc2ncnc3nc[nH]c23)cc1 | -0.4 | 12.6 | 48.4* | 77.5 | 7.5 | 13.5
SMILES | SMARCA2 activ | Wnt act | esBAF inh | MITF TRPM1 HTS | HSF1 inh | HSF-1 act
Cc1cccc(NC(=O)c2onc3c2CCCC3)c1C | 4.1 | / | 51.3* | 86.5* | 18.6 | 65.3*
Cc1ccc(S(=O)(=O)Nc2ccc3c(c2)CC(=O)N([C@@H](C)CO)C[C@@H](C)[C@H](CN(C)Cc2ccc(Cl)c(Cl)c2)O3)cc1 | / | / | 0.9 | / | / | /
CCc1ccc(CNCCNC(=O)c2ccco2)cc1 | 6.9 | 42.3* | 35.7 | -6.8 | / | /
CO[C@H]1CN(C)C(=O)c2cc(NC(=O)c3cc(C)on3)ccc2OC[C@H](C)N(C(=O)C2CC2)C[C@@H]1C | / | / | 0.8 | / | / | /
CCCCC(=O)Nc1ccc2c(c1)oc1ccccc12 | 2.6 | 21.5 | / | ? | 27.8 | 37.4
C[C@@H]1CN([C@@H](C)CO)C(=O)Cc2cc(NC(=O)CCCCCC(=O)Nc3ccccc3N)ccc2O[C@@H]1CN(C)S(=O)(=O)c1ccc(F)cc1 | / | / | -3.1 | / | / | /
COC(=O)c1sc(NC(=O)c2cc3c(s2)CCCC3)nc1C | 5.2 | / | / | ? | 10.5 | 31.7
CC(C)(C)C(=O)Nc1cccc(C(=O)c2cccc(NC(=O)C(C)(C)C)c2)c1 | 2.2 | / | -0.1 | -7.9 | 1.7 | 6.7
COC(=O)c1c(NC(C)=O)sc(C(=O)Nc2ccccc2F)c1C | 0.5 | 36.8* | / | 57.5 | / | /
CC1(C)CC(CCN)(Cc2ccccc2Cl)CCO1 (centres undefined) | -5.3 | -5.2 | / | / | 15.4 | 59.6*
COc1cc(OC)cc(C(=O)Oc2c(CN3CCOCC3)cc(Cl)c3cccnc23)c1 | -1.8 | -0.9 | 0.2 | -0.1 | 18.1 | 11.6
COc1ccc(-c2cnc3c(c2)C(=O)N([C@H](C)CO)C[C@@H](C)[C@@H](CN(C)C)O3)cc1 | / | / | -9.9 | / | / | /
O=C(NNC(=S)Nc1ccccc1Cl)c1ccccc1Br | 4.2 | 25.9 | 65.8* | 59.5 | 20.8 | 30.4
C[C@H](CO)N1C[C@H](C)[C@H](CN(C)CC2CC2)Oc2c(NS(=O)(=O)c3cccs3)cccc2C1=O | / | / | -2.3 | / | / | /
CN(/C(=N\S(=O)(=O)c1ccccc1)c1ccccc1)c1ccc(O)cc1 | 0.0 | -0.5 | / | -4.2 | 11.8 | 58.6*
COc1cccc(N/C(SCc2cccc([N+](=O)[O-])c2)=C(/C#N)C(=O)NCc2cccs2)c1 | -0.9 | -2.8 | -3.5 | 1.3 | 25.4 | 75.4*
CO[C@@H]1CN(C)C(=O)c2ccc(NC(C)=O)cc2OC[C@@H](C)N(C(=O)CN(C)C)C[C@H]1C | / | / | -2.2 | / | / | /
COC(=O)c1ccc(N2CCN(c3ccccc3)CC2)nc1 | 1.8 | 24.7 | 49.5* | 100.4* | 17.3 | 33.4
C[C@@H]1CN([C@H](C)CO)S(=O)(=O)c2ccc(-c3cccc(F)c3)cc2O[C@@H]1CN(C)CC1CC1 | / | / | -0.9 | / | / | /
O=C(CCl)N1N=C(c2ccco2)CC1c1cccs1 (centres undefined) | / | / | / | -72.9 | 28.7 | 54.8*
O=C(C[C@@H]1C[C@@H]2c3cc(NC(=O)c4ccc5c(c4)OCO5)ccc3O[C@@H]2[C@@H](CO)O1)NCc1cccc(F)c1 | / | / | 11.9 | / | / | /
Cc1nc(Nc2ccccc2)sc1C(=O)Nc1ccccc1 | 1.3 | 15.3 | / | 61.5 | 22.4 | 39.4
COC(=O)CCC(=O)c1oc2ccc(Br)cc2c1N | 1.8 | / | 11.0 | 89.8* | 15.7 | 4.2
Cc1ccc(Cc2cnc(N3C(=N)SC(c4ccccc4)C3=O)s2)cc1 (centres undefined) | -1.9 | 2.4 | 53.1* | 6.3 | -1.6 | -3.3
COc1ccc(OCCN(C)Cc2c(O)ccc3ccccc23)cc1 | -2.6 | -3.0 | 8.4 | -5.8 | 98.8 | 130.0*
